# RTF Ca sens inh = cardiac RTF calcium desensitization | P19429+P45379 | IANBD-labeled cardiac RTF, Ca2+ fluorescence | inhibition, % at 7.15 µM | actives 0.12% (n = 340,000);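 active = inhibition above the mean inhibition of all tested compounds plus 3 SD, cut at about 17% in these data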;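 note: assay run at fixed EC70 calcium of 1.6 mM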
# CRFBP-R2 agonist = agonists of human CRF-binding protein/CRF-R2 receptor complex. HEK293 CRF-R2/CRF-BP, calcium dye fluorescence (FLIPR); percent of saturating CRF peptide response. actives 0.46% (n = 350,000). activation, % at 13.2 µM;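 active = activation of at least 50%, plus an integration ratio under a set limit after plate pattern correction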;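 note: plate controls were neutral control wells without compound for no effect and CRF at EC100 for full effect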
# RTF Ca sens act = increases calcium sensitivity of human cardiac regulated thin filaments | P19429+P45379 | IANBD-labeled TnC RTF fluorescence at EC20 calcium; 0% EC20 calcium, 100% full calcium | activation, % at 7.2 µM | actives 0.24% (n = 340,000) | AID 493008;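 active = activation above the mean over all tested compounds plus 3 SD, cut at about 30% in these data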;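 note: rise in fluorescence read as greater calcium sensitivity of cardiac thin filaments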
# CRFR2-BP antag = CRF-BP/CRF-R2 complex antagonism; actives 0.59% (n = 350,000); inhibition, % at 11.8 µM; AID 588475; HEK293 CRF-R2/CRF-BP, CRF-induced calcium fluorescence;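 active = inhibition of the ligand-induced calcium signal above about 50% at the single tested concentration, limit read from the data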
# Myeloid diff 2 = myeloid differentiation induction. ER-HoxA9 myeloid progenitors, lysozyme-GFP differentiation, flow cytometry. calls only at 10 µM. actives 1% (n = 360,000);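 active = normalized GFP-positive differentiation at or above the plate's own cutoff, the solvent-only control mean plus 3 SD; inconclusive = no clear call, values can overlap the other calls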;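 note: cells exposed to compound for four days before flow analysis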
# * marks the source's active call; other numbers are inactive results; i = inactive; ? = inconclusive; . = no result shown; + = active, no number. A selection: hits, their analogues and other compounds. The true share with any hit is near 2.2%.
SMILES,RTF Ca sens inh,CRFBP-R2 agonist,RTF Ca sens act,CRFR2-BP antag,Myeloid diff 2
COc1ccc(N(CC(=O)NCCc2ccc(OC)c(OC)c2)S(=O)(=O)c2c(C)noc2C)cc1,-3,-1,-1,108*,i
COC(=O)C1=NN(C(=O)c2ccc(Br)cc2)C(O)(C(C)(C)C)C1 (stereo not drawn),5,52*,18,17,i
COc1ccccc1NC(=O)CCc1nnc2ccc(N3CCCCC3)nn12,-6,-1,1,6,i
COc1ccc(-c2cc(C(=O)NCc3ccc(Cl)cc3)no2)cc1OC,0,3,-1,-14,i
CCCCOCC(O)Cn1c(C)nc2ccccc21 (stereo not drawn),-4,0,5,17,i
COc1ccc(Cl)cc1NC(=O)C[n+]1cccc(C)c1,1,0,-4,8,i
Nc1nc(CN2CCc3ccccc3C2)nc(Nc2ccccc2)n1,-5,2,-4,74*,i
Cc1ccccc1Cc1c(C)nc2ncnn2c1C,-3,-3,3,34,i
c1ccc(-c2noc(-c3cccnc3)n2)nc1,2,0,-3,-10,+
CC(=NO)c1ccc2c(c1)Cc1cc([N+](=O)[O-])ccc1-2,4,-2,-2,43,i
CCN(CC)c1ccc(/C=C2/SC(=O)N(C(C)C)C2=O)o1,-114,8,155*,-14,+
CC(C)(C)C(=O)/C(=C/c1ccncc1)n1cncn1,1,1,2,15,?
CC(=O)C1=C(O)C(=O)N(c2cc(C(C)(C)C)on2)C1c1ccc(C(C)C)cc1 (stereo not drawn),3,64*,-4,5,i
O=C(CN1CCN(S(=O)(=O)c2cccc(Cl)c2)CC1)NCC1(N2CCOCC2)CCCCC1,2,-1,1,3,i
Cc1ccc(Sc2ccc(CO)cc2[N+](=O)[O-])cc1,8,-1,-2,51*,i
CC1(c2ccccc2)CC(C)(C)N2C(=O)C3(C(C#N)=C(N)Oc4cc(O)ccc43)c3cccc1c32 (stereo not drawn),-1,-1,-1,116*,i
COc1cccc(-c2nc(CS(=O)(=O)CC(=O)NCCCN3CCN(C)CC3)c(C)o2)c1,6,0,-1,6,i
C=CCSc1nc2sc(C)c(C)c2c(=O)n1CC=C,-5,-2,-3,-36,i
COc1ccc(C)cc1NC(=O)CC1COc2ccccc2O1 (stereo not drawn),-14,-4,67*,24,i
CCCCCCSc1cc(-c2nc3cnccn3c2NCCCC)ccc1OC,-8,7,0,-21,i
COc1ccc(CCn2c(C3CCCCC3)nc3c(c(=O)c4ccccc4n3C)c2=O)cc1,.,62*,.,-17,i
COc1cccc(C(=O)NNC(=O)c2ccccc2)c1,-12,1,-1,1,i
N#Cc1ccc(CN2CCN(C(=O)c3cc(C4CC4)nn3-c3ccccc3)CC2)cc1,-5,-4,1,20,i
O=S1(=O)CC(N2CCC(Cc3ccccc3)CC2)CN1C1CCCCC1 (stereo not drawn),.,.,.,.,i
CC1CC2(CC(CN(C3CCCCC3)C3CCCCC3)OC2=O)C(=O)O1 (stereo not drawn),.,.,.,.,i
SMILES,RTF Ca sens inh,CRFBP-R2 agonist,RTF Ca sens act,CRFR2-BP antag,Myeloid diff 2
N#CC(C#N)=c1ccc2c(c1)N1C3=C(CCCC3)CC3CCCCC31N=2 (stereo not drawn),-13,-1,3,-14,+
COc1nc(-c2ccccc2)nnc1-c1ccccc1,-10,1,-9,11,i
COc1cc2ccccc2cc1C(=O)N/N=C/c1ccc2c(c1)OCO2,-1,-1,2,53*,i
CCOC(=O)CNC(=O)c1cccnc1Oc1ccc(Cl)cc1,-8,1,2,-1,i
CC(=O)Nc1ccc(NC(=O)C2CCCN2C(=O)Nc2ccc(F)c([N+](=O)[O-])c2)cc1 (stereo not drawn),4,3,10,-10,i
CC1(C)CC(=O)C=C(c2ccc(Oc3ccccc3)cc2)C1,9,7,-1,-5,i
CCN(CC)c1nc(N)c2c(N)n(-c3ccccc3C)c(=S)c(C#N)c2c1C#N,-22,1,9,-3,+
Cc1ccc(N2CCN(C(=O)c3[nH]c(C(F)(F)F)nc3-c3ccccc3)CC2)cc1,.,.,.,.,i
CCCCNC(=O)CO/N=C(\C)c1cc2ccccc2o1,-3,0,-2,12,+
O=[N+]([O-])c1cccc(/C=N\N=C2c3ccccc3-c3ccccc32)c1O,-5,-3,-3,58*,i
O=[N+]([O-])c1cccc(-c2nc(-c3ccccn3)no2)c1,3,-1,0,59*,i
CN1CCC(N(C)C(=O)c2cc(-c3ccccc3Cl)nc3ccccc23)CC1,4,0,-1,-2,+
COc1cc(/C=C2\CCC(C)C3=C(c4cc(OC)c(OC)c(OC)c4)C(C#N)=C(N)OC32)cc(OC)c1OC (stereo not drawn),-57,63*,40*,-63,i
COc1ccn(C2CCCCO2)c(=O)n1 (stereo not drawn),4,3,-3,-3,i
CC(O)CN(CC(C)O)c1ccc2c(c1)Cc1cc([N+](=O)[O-])ccc1-2 (stereo not drawn),-23,197*,9,-187,+
CN1C2C(Br)CCCCN2c2ccc(F)cc2S1(=O)=O (stereo not drawn),-4,1,3,-13,i
CN(C)c1ccc(S(=O)(=O)NCC(=O)NCc2ccccc2)cc1[N+](=O)[O-],-2,1,-2,-7,i
Fc1cccc(-c2cc3nc(-c4ccccc4)cc(N4CCC5(CC4)OCCO5)n3n2)c1,8,6,-4,1,i
CCOC(=O)CSC1=C(C#N)C(c2ccc(Cl)cc2)C(C(=O)OC)C(=O)N1 (stereo not drawn),-32,-3,3,53*,i
O=C1NCCCCC1NS(=O)(=O)c1cccc2ccccc12 (stereo not drawn),-11,-2,-3,69*,i
COc1ccc(-c2csc(NC(=O)c3ccccc3NS(=O)(=O)c3ccc(C)cc3)n2)cc1,6,10,-6,58*,i
CC1(C)C[C@H](O)[C@@]23C[C@@H](OC2=O)[C@]2(C)C(=CCC4[C@@]5(C)CC[C@H](O)C(C)(C)C5CC[C@]42C)[C@@H]3C1 (stereo partly drawn),.,74*,.,-43,.
NCCCC(N)(C(=O)O)C(F)F (stereo not drawn),6,0,5,-4,+
C=CCn1c(C)c(C(C)=O)c(N2CCCC2)nc1=S,-12,4,2,-7,i
COc1cc2oc3ccccc3c2cc1N(CC(=O)N(C)C)S(=O)(=O)c1ccc(C)cc1,-3,1,-2,7,i
